Records with an inconclusive call do not appear. Where a call stands in place of a potency, no number is given. Activity calls are given as the source filed them. The call rests on the fitted dose curve; in most records, active means well fitted cell-killing curve with a large enough effect; inconclusive means small, poorly fitted or top-dose-only effect, or effect the other way; inactive means no such curve, though single readings can be large or run the other way.
Test: Quantitative High-Throughput drug screen in 47 multiple myeloma cell lines against the NCATS MIPE library collection: FR4_PLB cell viability assay (AID 1918924; further: nearly all actives have a fitted effect of over 35% in size)
Conditions: FR4_PLB myeloma cells viability, CellTiter-Glo ATP, 48 h; series mostly up to 45.8 µM
Description: PI: Beverly A. Mock Ph.D.
Laboratory of Cancer Biology and Genetics,
Center for Cancer Research, National Cancer Institute,
National Institute of Health, Bethesda, Maryland
Drug resistance and disease progression are common in multiple myeloma (MM) patients, underscoring the need for new therapeutic combinations. […] We hypothesized that effective combinations would reduce MYC expression and enhance p16 activity. […] These preclinical data identify potentially useful drug combinations for evaluation in drug-resistant MM and reveal potential mechanisms of combined drug sensitivity.
Described herein is the primary MIPE qHTS used to cherrypick compounds. Validated compounds were then further tested for potential synergistic activiy.
[1] Peat TJ, Gaikwad SM, Dubois W, Gyabaah-Kessie N, Zhang S, Gorjifard S, Phyo Z, Andres M, Hughitt VK, Simpson RM, Miller MA, Girvin AT, Taylor A, Williams D, D'Antonio N, Zhang Y, Rajagopalan A, Flietner E, Wilson K, Zhang X, Shinn P, Klumpp-Thomas C, McKnight C, Itkin Z, Chen L, Kazandijian D, Zhang J, Michalowski AM, Simmons JK, Keats J, Thomas CJ, Mock BA. Drug combinations identified by high-throughput screening promote cell cycle transition and upregulate Smad pathways in myeloma. Cancer Lett. 2023 Aug 1;568:216284. doi: 10.1016/j.canlet.2023.216284. Epub 2023 Jun 24. PMID: 37356470; PMCID: PMC10408729.
SEQUENCE No. (e.g., 1, 2, 3, etc.); […] (e.g., Cells, Incubation, Reagent, etc.); VALUE and DESCRIPTION.
1; Cells; 5 uL; white, solid bottom 1536-well Greiner assay plate.
2; Compounds; 23 nL; Kalypsis pin tool (Wako USA) equipped with a 1536-well pin head to transfer to the assay plates.
3; Incubation; 48 hours; 37C incubation.
4; Reagent;5uL; CellTiter Glo (Promega).
5; Detector; 425V; Luminescence; Viewlux PerkinElmer.
NOTES (numbers refer to Sequence numbers above)
1. The cell-based screening methods employed in this study were like those previously published. Briefly, the corresponding myeloma cell lines were screened in 1,536-well plates with 500 cells, 5-uL per well for inhibition of cell viability (assessed by measuring ATP levels with CellTiterGlo).
2. NCATS MIPE 4.0 library of approved and investigational drugs were added using the Kalypsis pin tool. Wells treated with DMSO only for 100% viability and media only wells for 0% viability were used as controls.
3. The assay plates were covered and incubated for 48 hours in a 37C, 5% CO2 incubator with controlled humidity.
4. After 48 hours, CellTilter-GloTM luminescent substrate mix (Promega) reagent was added to the assay plate and plates we incubated for 5 min at room temperature.
5. Signal was measured as median relative luminescence units on a ViewLux (PerkinElmer) multiplate reader.
[1] Heske CM, Davis MI, Baumgart JT, Wilson K, Gormally MV, Chen L, Zhang X, Ceribelli M, Duveau DY, Guha R, Ferrer M, Arnaldez FI, Ji J, Tran HL, Zhang Y, Mendoza A, Helman LJ, Thomas CJ. Matrix Screen Identifies Synergistic Combination of PARP Inhibitors and Nicotinamide Phosphoribosyltransferase (NAMPT) Inhibitors in Ewing Sarcoma. Clin Cancer Res. 2017 Dec 1;23(23):7301-7311. doi: 10.1158/1078-0432.CCR-17-1121. Epub 2017 Sep 12. PMID: 28899971; PMCID: PMC6636827.
Potency means the concentration at half of the fitted maximal effect.

SMILES | Potency
C[C@H]1c2cccc(O)c2C(O)=C2C(=O)[C@]3(O)C(O)=C(C(N)=O)C(=O)[C@@H](N(C)C)[C@@H]3[C@@H](O)[C@@H]21 | 26.4 µM (active)
COc1ccc2c(c1)c(CC(=O)O)c(C)n2C(=O)c1ccc(Cl)cc1 | inactive
CN1CCN(CCCN2c3ccccc3Sc3ccc(Cl)cc32)CC1 | 23.5 µM (active)
CN(C)CCOC(c1ccccc1)c1ccccc1 | inactive
CN(C)c1nc(N(C)C)nc(N(C)C)n1 | inactive
CS(=O)(=O)Nc1ccc([N+](=O)[O-])cc1Oc1ccccc1 | inactive
NC(=O)OCC(COC(N)=O)c1ccccc1 | inactive
CS(=O)(=O)CCNCc1ccc(-c2ccc3ncnc(Nc4ccc(OCc5cccc(F)c5)c(Cl)c4)c3c2)o1 | 14.8 µM (active)
Cn1ccc2cc3c(cc21)CCN3C(=O)Nc1cccnc1 | inactive
CCC1(c2ccccc2)C(=O)NCNC1=O | inactive
CN(C)C(=N)N=C(N)N | inactive
Nc1nc2c(ncn2COC(CO)CO)c(=O)[nH]1 | 26.4 µM (active)
Nc1c2c(nc3ccccc13)CCCC2 | inactive
CCN1CCCC1CNC(=O)c1cc(S(=O)(=O)CC)c(N)cc1OC (stereo not given) | inactive
Cc1ccc(C(=O)Nc2ccc(S(=O)(=O)O)c3cc(S(=O)(=O)O)cc(S(=O)(=O)O)c23)cc1NC(=O)c1cccc(NC(=O)Nc2cccc(C(=O)Nc3cc(C(=O)Nc4ccc(S(=O)(=O)O)c5cc(S(=O)(=O)O)cc(S(=O)(=O)O)c45)ccc3C)c2)c1 | inactive
Cn1cnc2c1c(=O)[nH]c(=O)n2C | 26.4 µM (active)
CN(CCOc1ccc(NS(C)(=O)=O)cc1)CCc1ccc(NS(C)(=O)=O)cc1 | inactive
O=C1c2c(O)ccc(O)c2C(=O)c2c(NCCNCCO)ccc(NCCNCCO)c21 | 1.66 µM (active)
CC(C)(C)C(=O)Oc1ccc(S(=O)(=O)Nc2ccccc2C(=O)NCC(=O)O)cc1 | inactive
O=C(c1ccc(OCCN2CCCCC2)cc1)c1c(-c2ccc(O)cc2)sc2cc(O)ccc12 | 26.4 µM (active)

SMILES | Potency
CCCCc1oc2ccccc2c1C(=O)c1cc(I)c(OCCN(CC)CC)c(I)c1 | 26.4 µM (active)
Cc1cn([C@H]2C[C@H](N=[N+]=[N-])[C@@H](CO)O2)c(=O)[nH]c1=O | inactive
O=C(C1CCCCC1)N1CC(=O)N2CCc3ccccc3C2C1 (stereo not given) | inactive
CC(C)(Oc1ccc(C2CC2(Cl)Cl)cc1)C(=O)O (stereo not given) | inactive
CC(CCc1ccc(O)cc1)NCCc1ccc(O)c(O)c1 (stereo not given) | 23.5 µM (active)
Cn1c(=O)c2[nH]cnc2n(C)c1=O | inactive
Cc1cc(C(C)(C)C)cc(C)c1CC1=NCCN1 | inactive
CC1COc2c(N3CCN(C)CC3)c(F)cc3c(=O)c(C(=O)O)cn1c23 (stereo not given) | inactive
CN1CCC(=C2c3ccccc3CC(=O)c3sccc32)CC1 | inactive
COc1cc2c(c(OC)c1OC)-c1ccc(OC)c(=O)cc1[C@@H](NC(C)=O)CC2 | inactive
CCCNCC(O)COc1ccccc1C(=O)CCc1ccccc1 (stereo not given) | inactive
COc1ccccc1N1CCN(CC(O)COc2cccc3ccccc23)CC1 (stereo not given) | inactive
CN1C2CCC1CC(OC(=O)C(CO)c1ccccc1)C2 (stereo not given) | inactive
CC(C(=O)O)c1cccc(C(=O)c2ccccc2)c1 (stereo not given) | inactive
C[C@](N)(Cc1ccc(O)c(O)c1)C(=O)O | inactive
CC[C@@]1(O)C(=O)OCc2c1cc1n(c2=O)Cc2cc3c(CN(C)C)c(O)ccc3nc2-1 | 2.64 µM (active)
Clc1ccc2nsnc2c1NC1=NCCN1 | inactive
O=C(CCCN1CCC(O)(c2ccc(Cl)cc2)CC1)c1ccc(F)cc1 | inactive
NC(=O)NO | 3.32 µM (active)
CC(C)C(=O)Nc1ccc([N+](=O)[O-])c(C(F)(F)F)c1 | inactive
